Records with an inconclusive call do not appear. Active and inactive are the calls of the source. Unless noted, the call rests on the fitted dose curve.
What was measured:
[1] = Nuclear factor erythroid 2-related factor 2/antioxidant responsive element (Nrf2/ARE) small molecule agonists: qHTS cell viability counter screen in human keratinocytes (AID 1919968; active means well fitted curve in the direction sought with a large enough effect in the repeat runs; an effect the other way counts as inactive or inconclusive; further: nearly all actives have a fitted effect of over 55% in size)
Method in brief: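 Stably transfected HaCaT (KeratinoSens), 1,500/well. Test agents in DMSO were applied for 23 h, 37 C/5% CO2. CellTiter-Fluor was incubated 1 h before the fluorescence read.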

[2] = Nuclear factor erythroid 2-related factor 2/antioxidant responsive element (Nrf2/ARE) small molecule agonists: luciferase reporter gene qHTS assay in human keratinocytes (AID 1919969); further: nearly all actives have a fitted effect of over 35% in size; further: potency means the concentration at half of the fitted maximal effect
[3] = target: Gonadotropin-releasing hormone receptor (Homo sapiens) (UniProt P30968); test: Human gonadotropin-releasing hormone receptor (GnRHR) small molecule agonists, calcium flux assay in GnRHR-HEK293 cells (AID 1920063); further: nearly all actives have a fitted effect of over 35% in size
Method in brief: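 Stable human GnRHR HEK293 line. 18 h plating, then calcium dye for 1 h at 37 C. Agonist-mode compound addition from DMSO stocks; fluorescence monitored 3 min.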

[4] = target: KiSS-1 receptor (Homo sapiens) (UniProt Q969F8); test: Human kisspeptin (KISS1R) small molecule agonists, calcium flux assay in KISS1R-HEK293 cells (AID 1920064; active means well fitted curve in the direction sought with a large enough effect in the repeat runs; an effect the other way counts as inactive or inconclusive)
Method in brief: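 After overnight (18 h) culture at 37 C/5% CO2, human KISS1R-HEK293 cells received calcium dye for 1 h, then test compound; emission at 540 nm (excitation 480 nm) was tracked for 3 min.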

[5] = p53 small molecule agonists, cell-based qHTS assay with human liver microsomes (AID 1963577);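 further: p53 response element beta-lactamase reporter cells with liver microsomes plus NADPH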
Method in brief: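 p53RE-bla cells, 4,000/well, compound added after 5 h, with human liver microsomes 0.5 mg/mL and NADPH 0.5 mg/mL final; 16 h at 37 C, then LiveBLAzer 2 h RT, fluorescence.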

[6] = p53 small molecule agonists, cell-based qHTS assay with human liver microsomes: qHTS cell viability counter screen (AID 1963579); further: nearly all actives have a fitted effect of over 45% in size
Method in brief: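 p53RE-bla cells, 4,000/well, dosed 5 hours after plating, with human liver microsomes (0.5 mg/mL final) plus NADPH (0.5 mg/mL final), 16 hours at 37 C. Viability read as CellTiter-Glo luminescence after 30 min at room temperature.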

[7] = p53 small molecule agonists, cell-based qHTS assay with rat liver microsomes: qHTS cell viability counter screen (AID 1963580); further: nearly all actives have a fitted effect of over 45% in size
Method in brief: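 Cytotoxicity counter screen: intracellular ATP measured by CellTiter-Glo luminescence in the same wells as the beta-lactamase reporter read, on HCT-116 p53RE-bla cells exposed 16 h at 37 C to compounds with rat liver microsomes and NADPH, each 0.5 mg/mL final.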

[8] = p53 small molecule agonists, cell-based qHTS assay: qHTS cell viability counter screen (AID 1963581); further: nearly all actives have a fitted effect of over 45% in size
Method in brief: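 qHTS counter screen: 16 h compound exposure at 37 C of p53RE-bla HCT-116 cells (4,000 per well, seeded 5 h prior), cell viability by ATP luminescence.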

[9] = p53 small molecule agonists, cell-based qHTS assay (AID 1963582; active means well fitted activation curve with a large enough effect in the signal ratio in the repeat runs, not every such curve was filed as active; the % refers to the signal ratio)
Method in brief: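 Measured: fluorescence from cleaved LiveBLAzer substrate. System: p53RE-bla cells, 16 h compound treatment at 37 C, 2 h substrate step at room temperature.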

[10] = target: 5-hydroxytryptamine receptor 2A (Homo sapiens) (UniProt P28223); test: 5-hydroxytryptamine receptor 2A (HTR2A) small molecule antagonists, cell-based qHTS assay (AID 1963586); further: nearly all actives have a fitted effect of over 45% in size; further: potency means the concentration at half of the fitted maximal effect
Method in brief: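 CHO cells stably expressing human HTR2A were plated for 18 h at 37 C, then loaded with calcium dye for 1 h. Compounds were preincubated 5 min at room temperature before DOI (4 nM solution) was added. Kinetic fluorescence was read for 3 min.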

[11] = target: 5-hydroxytryptamine receptor 2A (Homo sapiens) (UniProt P28223); test: 5-hydroxytryptamine receptor 2A (HTR2A) small molecule agonists, cell-based qHTS assay (AID 1963587); further: nearly all actives have a fitted effect of over 30% in size
Method in brief: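 CHO cells stably expressing human HTR2A, plated 18 h, loaded with calcium dye 1 h at 37 C. Agonist mode: compounds added and intracellular calcium fluorescence recorded kinetically for 2 min at 1 sec intervals.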

[12] = target: Muscarinic acetylcholine receptor M1 (Homo sapiens) (UniProt P11229); test: Cholinergic receptor muscarinic 1 (CHRM1) small molecule antagonists, cell-based qHTS assay (AID 1963588); further: nearly all actives have a fitted effect of over 40% in size
Method in brief: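 Compounds were tested at 15 concentrations in three independent runs. Dye-loaded CHRM1-CHO cells were exposed 5 min at room temperature before stimulation by acetylcholine added at 50nM. Intracellular calcium was read kinetically on FDSS for 3 min.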

[13] = target: Muscarinic acetylcholine receptor M1 (Homo sapiens) (UniProt P11229); test: Cholinergic receptor muscarinic 1 (CHRM1) small molecule agonists, cell-based qHTS assay (AID 1963589); further: nearly all actives have a fitted effect of over 35% in size
Method in brief: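 Kinetic fluorescence (1 s intervals) of calcium-sensitive dye in human M1 CHO cells after compound addition; cells pre-incubated 18 h at 37 C/5% CO2 and dye-loaded 1 h.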

[14] = cAMP Responsive Elements (CRE) small molecule agonists, cell-based qHTS assay (AID 1963590)
Method in brief: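 Test agents in DMSO were incubated 3 h at 37 C/5% CO2 with CRE-bla HEK 293T cells seeded 18 h earlier; LiveBLAzer B/G FRET substrate was added and read after 2 h at room temperature.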

[15] = cAMP Responsive Elements (CRE) small molecule antagonists, cell-based qHTS assay (AID 1963591; active means well fitted inhibition curve with a large enough effect in the signal ratio in the repeat runs, not every such curve was filed as active; the % refers to the signal ratio)
Method in brief: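 Reporter line CRE-bla HEK 293T in dialyzed-FBS DMEM; cells preincubated 18 h, treated 3 h with compound plus NKH477 (0.25 uM final); LiveBLAzer FRET, 2 h RT.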

[16] = target: Beta-2 adrenergic receptor (Homo sapiens) (UniProt P07550); test: Adrenergic beta2 receptor (ADRB2) small molecule antagonists, cell-based qHTS assay (AID 1963592); further: series mostly up to about 92 µM; nearly all actives have a fitted effect of over 50% in size
Method in brief: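 Assay format: CHO-ADRB2 cells, 18-20hr seeding at 37C/5% CO2, then compound plus 1nM isoproterenol agonist mix for 0.5hr RT. Homogeneous time-resolved fluorescence cAMP detection after 1hr, expressed as 665/615 nm ratio.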

[17] = target: D(2) dopamine receptor (Homo sapiens) (UniProt P14416); test: Dopamine D2 receptor (DRD2) small molecule agonists, cell-based qHTS assay (AID 1963594); further: nearly all actives have a fitted effect of over 35% in size
Method in brief: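 HEK293 cells stably expressing human DRD2, pre-treated with PDE inhibitor Ro20-1724 (0.1 mM final) and compound 10 min at room temperature, then stimulated with NKH477 (200nM […]) for 30 min. cAMP read by HTRF (665/620 nm).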

[18] = target: D(2) dopamine receptor (Homo sapiens) (UniProt P14416); test: Dopamine D2 receptor (DRD2) small molecule antagonists, cell-based qHTS assay (AID 1963595; active means well fitted inhibition curve with a large enough effect in the signal ratio in the repeat runs, with a control signal flat; the % refers to the signal ratio)
Method in brief: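 Antagonism was scored as restored cAMP in HEK293-DRD2 cells. These cells were stimulated with 200 nM NKH477 and 12 nM quinpirole for 30 min at room temperature, in the presence of 0.1 mM Ro20-1724.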

[19] = target: Beta-2 adrenergic receptor (Homo sapiens) (UniProt P07550); test: Adrenergic beta2 receptor (ADRB2) small molecule agonists, cell-based qHTS assay (AID 1963593);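 further: CHO cells stably overexpressing human ADRB2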
Method in brief: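 CHO cells stably over-expressing ADRB2 were plated overnight at 37C, then dosed with compounds plus a stimulation mix containing 100uM IBMX and 25uM Ro-20-1724 for 0.5hr at room temperature. cAMP was measured by HTRF competition, 1hr.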

Measured: Potency

5-hydroxytryptamine receptor 2A (Homo sapiens), sequence (P28223 whole entry, looked up): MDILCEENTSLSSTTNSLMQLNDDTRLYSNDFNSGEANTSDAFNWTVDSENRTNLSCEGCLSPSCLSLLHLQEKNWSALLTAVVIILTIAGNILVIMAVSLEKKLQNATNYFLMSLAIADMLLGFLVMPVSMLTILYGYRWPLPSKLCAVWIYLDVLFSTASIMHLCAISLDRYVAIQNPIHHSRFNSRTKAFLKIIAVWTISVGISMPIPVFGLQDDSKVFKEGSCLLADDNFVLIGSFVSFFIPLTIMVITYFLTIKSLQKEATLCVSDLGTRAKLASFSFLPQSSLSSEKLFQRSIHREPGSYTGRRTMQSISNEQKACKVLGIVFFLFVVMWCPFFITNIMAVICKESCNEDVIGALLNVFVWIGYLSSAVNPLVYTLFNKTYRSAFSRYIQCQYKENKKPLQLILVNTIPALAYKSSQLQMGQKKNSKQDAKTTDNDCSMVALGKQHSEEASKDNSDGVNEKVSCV
Beta-2 adrenergic receptor (Homo sapiens), sequence (P07550 whole entry, looked up): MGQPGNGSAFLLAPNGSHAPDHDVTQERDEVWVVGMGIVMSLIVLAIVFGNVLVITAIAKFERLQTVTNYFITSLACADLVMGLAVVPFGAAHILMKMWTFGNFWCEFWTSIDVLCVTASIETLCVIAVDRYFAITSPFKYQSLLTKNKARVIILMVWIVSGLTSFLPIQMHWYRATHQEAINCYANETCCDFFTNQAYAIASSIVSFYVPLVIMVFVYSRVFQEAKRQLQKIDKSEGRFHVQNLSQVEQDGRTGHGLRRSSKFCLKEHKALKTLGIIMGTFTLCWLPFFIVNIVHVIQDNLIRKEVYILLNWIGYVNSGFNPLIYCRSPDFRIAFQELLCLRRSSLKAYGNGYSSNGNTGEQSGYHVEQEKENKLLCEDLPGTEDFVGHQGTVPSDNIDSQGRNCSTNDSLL
Gonadotropin-releasing hormone receptor (Homo sapiens), sequence (P30968 whole entry, looked up): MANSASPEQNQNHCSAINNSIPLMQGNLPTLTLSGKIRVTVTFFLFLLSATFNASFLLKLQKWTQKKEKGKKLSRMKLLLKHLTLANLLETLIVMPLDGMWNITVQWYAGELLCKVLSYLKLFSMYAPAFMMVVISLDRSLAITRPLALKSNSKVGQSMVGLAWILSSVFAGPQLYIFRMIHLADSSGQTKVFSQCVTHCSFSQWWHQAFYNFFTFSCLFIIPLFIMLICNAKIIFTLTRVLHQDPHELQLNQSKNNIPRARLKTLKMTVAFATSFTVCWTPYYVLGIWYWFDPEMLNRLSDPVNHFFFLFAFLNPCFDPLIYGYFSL
KiSS-1 receptor (Homo sapiens), sequence (Q969F8 whole entry, looked up): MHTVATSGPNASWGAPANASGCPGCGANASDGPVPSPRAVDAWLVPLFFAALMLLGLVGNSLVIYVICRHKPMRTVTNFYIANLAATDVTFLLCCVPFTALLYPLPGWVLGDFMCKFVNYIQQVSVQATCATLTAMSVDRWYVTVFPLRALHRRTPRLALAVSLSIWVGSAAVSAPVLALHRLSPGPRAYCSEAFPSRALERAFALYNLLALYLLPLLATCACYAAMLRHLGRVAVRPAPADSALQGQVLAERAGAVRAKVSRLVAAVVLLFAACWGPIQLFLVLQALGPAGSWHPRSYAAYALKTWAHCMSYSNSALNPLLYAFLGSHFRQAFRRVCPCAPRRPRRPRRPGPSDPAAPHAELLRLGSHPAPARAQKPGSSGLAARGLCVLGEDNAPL
Muscarinic acetylcholine receptor M1 (Homo sapiens), sequence (P11229 whole entry, looked up): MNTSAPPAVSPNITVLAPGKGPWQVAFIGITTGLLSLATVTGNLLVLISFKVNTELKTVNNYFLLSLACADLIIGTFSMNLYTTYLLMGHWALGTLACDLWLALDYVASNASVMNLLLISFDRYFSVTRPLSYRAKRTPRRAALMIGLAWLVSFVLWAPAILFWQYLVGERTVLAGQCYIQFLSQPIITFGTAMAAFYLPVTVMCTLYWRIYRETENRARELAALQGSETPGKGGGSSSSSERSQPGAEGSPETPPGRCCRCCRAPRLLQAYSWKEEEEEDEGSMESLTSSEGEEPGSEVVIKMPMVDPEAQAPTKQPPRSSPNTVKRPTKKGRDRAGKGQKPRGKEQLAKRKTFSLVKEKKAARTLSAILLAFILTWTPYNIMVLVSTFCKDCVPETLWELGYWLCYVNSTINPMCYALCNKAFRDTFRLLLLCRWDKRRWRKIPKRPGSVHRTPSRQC
D(2) dopamine receptor (Homo sapiens), sequence (P14416 whole entry, looked up): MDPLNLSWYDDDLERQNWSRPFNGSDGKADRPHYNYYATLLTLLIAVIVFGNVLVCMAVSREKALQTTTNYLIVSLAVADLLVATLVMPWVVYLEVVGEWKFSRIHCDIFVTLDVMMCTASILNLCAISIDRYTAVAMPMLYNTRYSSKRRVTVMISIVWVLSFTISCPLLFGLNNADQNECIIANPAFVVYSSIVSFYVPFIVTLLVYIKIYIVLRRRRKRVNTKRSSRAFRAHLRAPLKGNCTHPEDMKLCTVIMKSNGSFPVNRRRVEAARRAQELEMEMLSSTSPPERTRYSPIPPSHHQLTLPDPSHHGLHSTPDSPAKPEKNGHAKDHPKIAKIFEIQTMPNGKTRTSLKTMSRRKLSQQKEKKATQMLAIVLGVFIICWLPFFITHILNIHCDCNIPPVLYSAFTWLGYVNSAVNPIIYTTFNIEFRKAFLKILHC

Cc1ccc(NC(=O)N(C)C)cc1NC(=O)N(C)C
not listed: [19]
inactive: all other assays above

CCOC(=O)c1ccc(O)c(O)c1
not listed: [16]
inactive: all other assays above

CN(C1CCCCC1)S(=O)(=O)c1ccccc1N
active: [10] 37.5 µM
inactive: all other assays above

CCN(CC)CCNC(=O)c1ccc(NC(C)=O)cc1
not listed: [18]
inactive: all other assays above

CCCCCCCCCCCCCC
not listed: [18]
inactive: all other assays above

C=CC(=O)OCCOC(=O)C=C
active: [2] 68.6 µM
inactive: all other assays above

CCCCCc1cccc(=O)o1
not listed: [19]
inactive: all other assays above

CCOC(=S)SSC(=S)OCC
active: [2] 68.6 µM
not listed: [13]
inactive: all other assays above

CC(C)=CCCC(C)CCOC(=O)C(C)C (centres undefined)
inactive: all assays above

CCCCCCCCCOCC1CO1 (centres undefined)
not listed: [19]
inactive: all other assays above

c1ccc(SCCSc2ccccc2)cc1
active: [2] 12.1 µM
not listed: [13] | [19]
inactive: all other assays above

Cc1cc(CCC(=O)OCCOCCOCCOC(=O)CCc2cc(C)c(O)c(C(C)(C)C)c2)cc(C(C)(C)C)c1O
not listed: [15] | [19]
inactive: all other assays above

Cc1[nH]cnc1-c1ccc(Cl)cc1
inactive: all assays above

CC(C)(CCC(=O)O)C(=O)O
not listed: [19]
inactive: all other assays above
